Reference: publication PMC4336329 (PLoS ONE, 2015)
The campaign covered roughly 310,000 compounds. About 14,000 (4.5%) showed an effect of 50% or more. The effect is printed as a negative number. For the sample, strong results were picked, then their nearest neighbours and some compounds at random.

These molecules were tested against human ether-à-go-go-related gene (hERG) potassium channel (human, UniProt Q12809) (assay: primary screen, population patch clamp on CHO cells stably expressing hERG; higher = less effect of the substance).
Sequence of human ether-à-go-go-related gene (hERG) potassium channel (Q12809 whole entry, looked up): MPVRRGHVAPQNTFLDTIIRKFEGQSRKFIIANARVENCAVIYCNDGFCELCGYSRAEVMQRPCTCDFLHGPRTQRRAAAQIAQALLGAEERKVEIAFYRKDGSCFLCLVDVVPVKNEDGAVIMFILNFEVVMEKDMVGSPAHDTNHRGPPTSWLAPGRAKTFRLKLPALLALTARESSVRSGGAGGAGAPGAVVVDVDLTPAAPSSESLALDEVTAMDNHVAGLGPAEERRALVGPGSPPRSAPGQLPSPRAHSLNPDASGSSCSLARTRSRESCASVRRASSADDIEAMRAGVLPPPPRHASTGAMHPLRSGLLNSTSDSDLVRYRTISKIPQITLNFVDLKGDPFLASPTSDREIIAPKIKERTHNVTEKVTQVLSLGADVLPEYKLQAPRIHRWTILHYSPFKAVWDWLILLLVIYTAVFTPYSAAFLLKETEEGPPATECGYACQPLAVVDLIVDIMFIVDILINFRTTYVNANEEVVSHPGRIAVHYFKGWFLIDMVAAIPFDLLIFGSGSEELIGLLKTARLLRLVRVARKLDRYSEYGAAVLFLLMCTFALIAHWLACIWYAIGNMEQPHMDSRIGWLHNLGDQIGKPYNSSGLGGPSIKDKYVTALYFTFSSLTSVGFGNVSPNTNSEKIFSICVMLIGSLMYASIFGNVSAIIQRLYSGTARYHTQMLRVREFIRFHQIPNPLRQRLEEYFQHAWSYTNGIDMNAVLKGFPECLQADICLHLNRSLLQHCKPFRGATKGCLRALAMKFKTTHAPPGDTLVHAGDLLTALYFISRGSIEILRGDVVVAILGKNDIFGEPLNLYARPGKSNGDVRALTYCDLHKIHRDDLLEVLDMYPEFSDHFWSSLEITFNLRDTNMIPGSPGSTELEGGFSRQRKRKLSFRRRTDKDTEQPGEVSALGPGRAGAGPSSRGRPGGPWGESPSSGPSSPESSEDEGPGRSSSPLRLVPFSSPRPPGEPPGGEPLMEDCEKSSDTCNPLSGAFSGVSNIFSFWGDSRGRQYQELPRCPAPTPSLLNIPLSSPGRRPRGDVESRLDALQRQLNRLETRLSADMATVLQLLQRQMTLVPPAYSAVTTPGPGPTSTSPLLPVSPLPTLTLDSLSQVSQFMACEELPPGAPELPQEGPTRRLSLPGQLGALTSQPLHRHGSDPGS
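Note: peak tail current of the secondary pulse compared with the same well before compound.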

| SMILES | hERG current change (%, negative = inhibition) at 10uM [%] |
| --- | --- |
| Cc1ccc(NC(=S)Nc2ccc(OC(F)F)c(Cl)c2)cc1Cl | 16.5 |
| O=C(c1ccc2c3n(nc2c1)-c1ccccc1CO3)N1CCOCC1 | -8.48 |
| COc1ccc(NCc2ccsc2)cc1 | 2.52 |
| Nc1nc2nonc2nc1N | 15.3 |
| CC(=O)Nc1ccc(C(=O)N/C(=C/c2ccccc2)C(=O)N2CCCCC2)cc1 | 4.57 |
| COc1cc(O)c(C(CCN2CCCC2)c2ccc3c(c2)OCO3)c(OC)c1 (centres unmarked) | -72.5 |
| O=c1c2ccccc2oc2nc(-c3ccco3)n(Cc3ccccc3)c(=O)c12 | -9.22 |
| COc1ccc(C2=NN(C(=O)CCC(=O)O)C(c3ccc(Br)cc3)C2)cc1 (centres unmarked) | 29.9 |
| COc1ccc(OC)c(CN2CCCC(C(=O)N3CCCCC3)C2)c1.O=C(O)C(=O)O (centres unmarked) | -32.1 |
| CCc1ccc(CN2CCCC(CNC(=O)c3cc(OC)cc(OC)c3)C2)cc1 (centres unmarked) | -69.9 |
| Cn1c(=O)c2c(ncn2CCOc2ccc(F)cc2)n(C)c1=O | 12.3 |
| COc1ccc(-n2nnnc2/C(=C/N(C)C)C(=O)c2ccccc2)cc1 | -4.92 |
| COc1ccc(/C=C(\NC(=O)c2ccc(C)cc2)C(=O)NCC2CCCO2)cc1 (centres unmarked) | -8.44 |
| CN(C)CCCN(C(=O)c1ccco1)c1nc2c(F)cc(F)cc2s1.Cl | -72.2 |
| CCOC(=O)N/N=C/C(Cl)=C/c1ccccc1 | 0.407 |
| COc1cccc(C(c2sc3ncnn3c2O)N2CC(C)OC(C)C2)c1 (centres unmarked) | 0.441 |
| Cc1cccc(N2CCN(CC(=O)Nc3ccc(-n4cnnn4)cc3)CC2)c1C | 12.8 |

| SMILES | hERG current change (%, negative = inhibition) at 10uM [%] |
| --- | --- |
| Cc1ccccc1CSc1nnc(-c2cnccn2)n1C | 7.84 |
| CC(=O)Oc1ccccc1C(=O)N(C1CCCCC1)C1CCCCC1 | 15.3 |
| COc1cc(C(=O)CSc2nncn2C)cc(OC)c1OC | 6.63 |
| CCOC(=O)N1CCC(N(CCN(C)C)C(=S)Nc2cccc(C)c2)CC1 | 4.81 |
| CCCCCN(C(=O)COC(=O)COc1c(C)cc(C)cc1C)c1c(N)n(CCCC)c(=O)[nH]c1=O | -14.4 |
| Cn1c(=O)n(C)c2cc([N+](=O)[O-])c(N3CCN(C(=O)c4cccc(Cl)c4)CC3)cc21 | -64.2 |
| COC(=O)CCC(=O)NC1CC(C)(C)Cc2c1cnn2-c1ccc(F)cc1 (centres unmarked) | 4.42 |
| CC(=O)NCc1nnc2c3ccccc3c(-c3ccccc3)nn12 | -31.9 |
| CC1CN(C(=O)CCC(=O)NCCCN2CCC(Cc3ccccc3)CC2)c2cc(Cl)ccc2O1 (centres unmarked) | -72.7 |
| c1ccc(Cn2cc(CN3CCCCO3)c(-c3ccc4c(c3)OCO4)n2)cc1 | -1.3 |
| Cc1ccc(/C=N/NC(=O)CSc2nnc(-c3ccc(Cl)cc3)n2-c2ccccc2)o1 | -39.5 |
| Cc1ccc(NCC(=O)N/N=C/c2c[nH]c3ccccc23)cc1 | 11.4 |
| CCSc1ccc2c(c1)N(CCCN1CCN(C)CC1)c1ccccc1S2.O=C(O)CC(O)C(=O)O | -54.2 |
| CCCNC(=O)c1onc(CSc2ccc(F)cc2)c1C(=O)NCC1CC1 | -62.7 |
| CC(C)c1ccc(OCC(=O)Nc2ccc(S(=O)(=O)Nc3ccccn3)cc2)cc1 | 10.7 |
| O=C(CSc1nnc(Cc2ccsc2)o1)c1ccccc1 | -16.7 |
